Test [1] is described as follows: qHTS assay to identify small molecule agonists of the vitamin D receptor (VDR) signaling pathway - cell viability counter screen (AID 743224). Also: series mostly up to about 63 µM; % is scaled to controls: 0 for no effect and ±100 for the full control effect; nearly all actives have a fitted effect of over 50% in size. A digest of the protocol: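 Viability is measured in the same wells as the VDR-bla reporter assay: after 16 h compound treatment and 2 h substrate loading, CellTiter-Glo is added and luminescence read 30 min later.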
The nature of test [2]: qHTS assay to identify small molecule agonists of the NFkB signaling pathway (AID 1159509; active = well fitted curve in the direction sought with a large enough effect in the signal ratio in the repeat runs, not every such curve was filed as active; the % refers to the signal ratio; also: series mostly up to about 61 µM; % is scaled to controls: 0 for no effect and ±100 for the full control effect). In short, it runs like this:
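After overnight attachment, reporter cells received test compounds, DMSO or positive controls and were incubated 5 hr at 37 C. FRET substrate was then added for 1.5 hr at room temperature before dual-emission fluorescence reading.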

The nature of test [3]: qHTS assay to identify small molecule agonists of the NFkB signaling pathway - cell viability counter screen (AID 1159515; calls by dose curve; also: series mostly up to about 61 µM; % is scaled to controls: 0 for no effect and ±100 for the full control effect; nearly all actives have a fitted effect of over 55% in size). In short, it runs like this: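 Multiplexed viability readout: after the 5 hr compound exposure and 1.5 hr FRET substrate step, CellTiter-Glo reagent went into the same NFkB-bla ME-180 wells; ATP luminescence was measured after 30 min at room temperature.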

A short description of test [4]: qHTS assay to identify small molecule agonists of the endoplasmic reticulum stress response signaling pathway (AID 1159516; active = well fitted activation curve with a large enough effect in the signal ratio in the repeat runs, not every such curve was filed as active; the % refers to the signal ratio; also: % is scaled to controls: 0 for no effect and ±100 for the full control effect). A digest of the protocol: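 Tox21 10K library screened in quantitative HTS format on ESRE-bla HeLa cells, a beta-lactamase reporter under ER stress response element control; 5 hr treatment, FRET read.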
A short description of test [5]: qHTS assay to identify small molecule agonists of the endoplasmic reticulum stress response signaling pathway - cell viability counter screen (AID 1159517; calls by dose curve; also: series mostly up to about 61 µM; % is scaled to controls: 0 for no effect and ±100 for the full control effect; nearly all actives have a fitted effect of over 50% in size). In short, it runs like this:
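Cells, HeLa ESRE-bla; density, 1,500/well; dosing, 5 hr at 37 C, 5% CO2; readout, CellTiter-Glo luminescence after 30 min RT.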

Test [6] is described as follows: qHTS assay to identify small molecule antagonists of the retinoid-related orphan receptor gamma (ROR-gamma) signaling pathway - cell viability counter screen (AID 1159520). Also: % is scaled to controls: 0 for no effect and ±100 for the full control effect; nearly all actives have a fitted effect of over 50% in size. In short, it runs like this:
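Cytotoxicity was read from cellular ATP (CellTiter-Glo luminescence) after 16 hr at 37 C with 1 uM doxycycline induction. The inducer was added 2 hr after compound transfer to Tet-on ROR gamma CHO cells.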

Test [7] concerns the target Nuclear receptor ROR-gamma (Homo sapiens) (UniProt P51449). Description: qHTS assay to identify small molecule antagonists of the retinoid-related orphan receptor gamma (ROR-gamma) signaling pathway (AID 1159521;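 also: CHO cells with doxycycline inducible ROR-gamma driving an RORE luciferase reporter; top concentration of the series differs between compounds; % is scaled to controls: 0 for no effect and ±100 for the full control effect; nearly all actives have a fitted effect of over 50% in size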). In short, it runs like this:
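Test compounds were applied to Tet-on RORγ CHO cells 2 h ahead of doxycycline hyclate (1 uM final). Luciferase reporter activity was quantified by luminescence after 16 h at 37 C and 5% CO2.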

Test [8] is described as follows: qHTS assay to identify small molecule agonists of the AP-1 signaling pathway - cell viability counter screen (AID 1159525; calls by dose curve; also: nearly all actives have a fitted effect of over 55% in size). A digest of the protocol: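 Luminescent ATP readout (Cell Titer Glo, 30 min RT), normalised to DMSO and tetra n-octyl ammonium bromide controls. Cells were ME-180 AP-1-bla in 0.5% dialyzed FBS Opti-MEM, with a 5 h, 37 °C compound exposure.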

Test [9] is described as follows: qHTS assay to identify small molecule agonists of the AP-1 signaling pathway (AID 1159526; calls by dose curve; also: % is scaled to controls: 0 for no effect and ±100 for the full control effect).
Test [10] has as its target Retinoic acid receptor RXR-alpha (Homo sapiens) (UniProt P19793). Description: qHTS assay to identify small molecule agonists of the RXR signaling pathway (AID 1159527; calls by dose curve; also: % is scaled to controls: 0 for no effect and ±100 for the full control effect; nearly all actives have a fitted effect of over 35% in size). A digest of the protocol:
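Using 9-cis retinoic acid as the reference agonist, chemicals were tested in HEK 293T cells […] for 16 hr; substrate loading lasted 2 hr at room temperature.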

The nature of test [11]: qHTS assay to identify small molecule agonists of the RXR signaling pathway - cell viability counter screen (AID 1159529). A digest of the protocol:
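Compounds dissolved in DMSO were pinned onto HEK 293T cells carrying a beta-lactamase reporter under RXR-alpha control and incubated 16 hr. Cytotoxicity was then quantified by CellTiter-Glo luminescence.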

Test [12] can be described thus: qHTS assay to identify small molecule antagonists of the retinoic acid receptor (RAR) signaling pathway (AID 1159552). A digest of the protocol: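 Test chemicals and DMSO controls were pin-transferred onto C3RL4 cells a day after seeding; retinol (1 uM final) followed at once. Luminescent reporter output was quantified after 6 hr of co-incubation and 30 min with detection reagent.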

Test [13] is described as follows: qHTS assay to identify small molecule agonists of the retinoic acid receptor (RAR) signaling pathway (AID 1159553). Also: % is scaled to controls: 0 for no effect and ±100 for the full control effect. A digest of the protocol:
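Agonist activity was scored in C3RL4 cells bearing a retinoic acid response element luciferase construct. Cells were treated with compounds for 6 hr at 37 C, and luciferase signal was measured as luminescence.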

Test [14] deals with Luciferin 4-monooxygenase (Photinus pyralis) (UniProt P08659). Kind of test: qHTS assay to identify small molecule inhibitors of firefly luciferase (AID 1224835). Also: series mostly up to about 120 µM; % is scaled to controls: 0 for no effect and ±100 for the full control effect; nearly all actives have a fitted effect of over 25% in size. In short, it runs like this:
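Inhibition of purified Photinus luciferase is measured by luminescence. Substrate levels (D-luciferin, ATP) sit at their KM values. Each compound is tested in a concentration series.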

Test [15] can be described thus: qHTS assay to identify small molecule agonists of the constitutive androstane receptor (CAR) signaling pathway - cell viability counter screen (AID 1224836). Also: series mostly up to about 92 µM; % is scaled to controls: 0 for no effect and ±100 for the full control effect; nearly all actives have a fitted effect of over 45% in size. In short, it runs like this:
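23 h treatment, 37 C, 5% CO2. Cell line: HepG2 stably expressing hCAR with a CYP2B6-2.2kb construct. Co-treatment: PK11195, 0.75 uM final. Read-out: CellTiter-Fluor fluorescence intensity.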

Test [16] can be described thus: qHTS assay to identify small molecule antagonists of the constitutive androstane receptor (CAR) signaling pathway - cell viability counter screen (AID 1224837). Also: series mostly up to about 92 µM; % is scaled to controls: 0 for no effect and ±100 for the full control effect; nearly all actives have a fitted effect of over 45% in size. A digest of the protocol:
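Multiplexed cytotoxicity read-out for the CAR antagonist screen: double-stable HepG2-CYP2B6-hCAR cells co-treated with 50 nM CITCO (final) and compound over 15 concentrations, incubated 23 hr, then assessed by CellTiter-Fluor fluorescence.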

For test [17], the target named is Nuclear receptor subfamily 1 group I member 3 (Homo sapiens) (UniProt Q14994). Kind of test: qHTS assay to identify small molecule antagonists of the constitutive androstane receptor (CAR) signaling pathway (AID 1224838). Also: nearly all actives have a fitted effect of over 40% in size. Also: potency is read from the fitted curve at half-maximal effect. In short, it runs like this:
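Compounds were titrated across 15 concentrations onto HepG2 cells double-stably expressing hCAR and a CYP2B6-2.2kb reporter, together with 50 nM CITCO (final). After 24 h at 37 C, luciferase activity was measured by luminescence.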

The nature of test [18]: qHTS assay to identify small molecule antagonists of the estrogen related receptor (ERR) signaling pathway from Tox21 library - cell viability counter screen (AID 1224834). Also: % is scaled to controls: 0 for no effect and ±100 for the full control effect; nearly all actives have a fitted effect of over 30% in size. A digest of the protocol:
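Cytotoxicity of test substances is gauged in the same ERR cells used for the antagonist screen, after 17.5 h of compound treatment at 37 C, by CellTiter-Fluor fluorescence measured after 30 min.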

Test [19] can be described thus: qHTS assay to identify small molecule antagonists of the vitamin D receptor (VDR) signaling pathway - cell viability counter screen (AID 743225). A digest of the protocol: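 Compounds were pinned onto VDR-bla HEK 293T cells together with 1-alpha,25-dihydroxyvitamin D3 at 3 nM final. After 16 h at 37C and 5% CO2 plus the reporter readout, cell viability was measured by CellTiter-Glo luminescence (30 min, room temperature).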

The nature of test [20]: qHTS assay to identify small molecule antagonists of the retinoid acid receptor (RAR) signaling pathway - cell viability counter screen (AID 1159551). Also: % is scaled to controls: 0 for no effect and ±100 for the full control effect; nearly all actives have a fitted effect of over 35% in size. In short, it runs like this:
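Cytotoxicity counter screen in C3RL4 cells: 6 h compound exposure with 1 uM retinol (final), viability from cellular ATP by luminescence.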

Experimental findings from PubChem BioAssay (Tox21) are described below.

Inconclusive results are not listed. A number with no mark means an inactive call. The source made the active and inactive calls. Unless noted, calls follow the shape of the dose curve; as a rule, active = well fitted curve in the direction sought with a large enough effect in the repeat runs; inconclusive = weak or mixed curves; inactive = no such curve, though single readings can be large; an effect the other way counts as inactive or inconclusive.

Sequence of Retinoic acid receptor RXR-alpha (Homo sapiens) (P19793 whole entry, looked up): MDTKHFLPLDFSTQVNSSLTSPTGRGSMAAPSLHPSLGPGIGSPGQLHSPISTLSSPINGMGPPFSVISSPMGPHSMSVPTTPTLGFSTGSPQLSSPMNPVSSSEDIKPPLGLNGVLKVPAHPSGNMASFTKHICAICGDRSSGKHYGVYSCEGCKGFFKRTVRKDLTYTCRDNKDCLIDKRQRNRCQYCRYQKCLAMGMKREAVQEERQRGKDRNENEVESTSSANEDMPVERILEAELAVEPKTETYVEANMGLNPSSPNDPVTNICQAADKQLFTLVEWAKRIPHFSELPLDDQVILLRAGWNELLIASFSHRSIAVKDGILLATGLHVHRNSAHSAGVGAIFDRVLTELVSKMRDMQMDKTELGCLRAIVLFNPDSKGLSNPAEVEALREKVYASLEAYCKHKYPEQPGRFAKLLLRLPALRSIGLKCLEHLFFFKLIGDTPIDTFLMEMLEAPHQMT
Sequence of Nuclear receptor subfamily 1 group I member 3 (Homo sapiens) (Q14994 whole entry, looked up): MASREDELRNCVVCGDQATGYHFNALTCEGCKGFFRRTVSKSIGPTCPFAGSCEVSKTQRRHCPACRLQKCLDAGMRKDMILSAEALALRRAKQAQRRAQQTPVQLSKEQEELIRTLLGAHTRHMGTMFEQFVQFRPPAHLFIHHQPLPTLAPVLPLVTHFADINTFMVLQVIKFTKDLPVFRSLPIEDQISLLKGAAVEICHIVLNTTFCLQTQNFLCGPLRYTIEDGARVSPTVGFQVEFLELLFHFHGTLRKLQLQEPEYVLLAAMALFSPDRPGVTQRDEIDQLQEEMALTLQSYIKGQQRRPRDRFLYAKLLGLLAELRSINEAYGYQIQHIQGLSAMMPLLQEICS
Sequence of Luciferin 4-monooxygenase (Photinus pyralis) (P08659 whole entry, looked up): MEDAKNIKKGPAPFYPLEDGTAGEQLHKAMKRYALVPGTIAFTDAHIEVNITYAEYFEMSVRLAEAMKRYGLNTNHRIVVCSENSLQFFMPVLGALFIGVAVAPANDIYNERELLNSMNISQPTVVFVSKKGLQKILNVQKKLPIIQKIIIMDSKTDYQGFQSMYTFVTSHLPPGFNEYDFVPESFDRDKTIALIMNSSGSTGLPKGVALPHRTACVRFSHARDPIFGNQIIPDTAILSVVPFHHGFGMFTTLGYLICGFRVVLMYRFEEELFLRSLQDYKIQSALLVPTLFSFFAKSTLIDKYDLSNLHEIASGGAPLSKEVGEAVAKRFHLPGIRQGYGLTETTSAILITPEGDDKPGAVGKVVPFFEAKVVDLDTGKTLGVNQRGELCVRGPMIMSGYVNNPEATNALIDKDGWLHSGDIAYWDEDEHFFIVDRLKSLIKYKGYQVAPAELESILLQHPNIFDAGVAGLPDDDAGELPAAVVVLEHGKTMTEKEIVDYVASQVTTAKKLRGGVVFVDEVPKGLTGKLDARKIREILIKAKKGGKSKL

With `CC(C)OC(=O)OCOP(=O)(CO[C@H](C)Cn1cnc2c(N)ncnc21)OCOC(=O)OC(C)C`, the call in test [1], in [2], in [3], in [4], in test [5] and in test [6] was inactive. In addition, the molecule was classed as inactive in [7], in test [8], in test [9], in test [11], in test [12] and in [15]. Besides, in test [16], the molecule was classed as inactive. Moreover, the Potency entry in test [10], in [13] and in test [14] was “inactive” in each case. Further, the Potency in [17] is 2370 nM (active).

Regarding `Cc1c(NC(=O)c2cccnc2)c(=O)n(-c2ccccc2)n1C`, the molecule was classed as inactive in test [1], in test [2], in [3], in test [4], in [5] and in test [6]. Further, the call in [7], in [8], in test [9], in test [11], in test [12] and in [18] was inactive. Besides, the outcome in test [15] and in test [16] was inactive. Further, the Potency result in test [10], in test [13], in [14] and in test [17] was “inactive” throughout.

On to `CC(=O)OC(C)=O`, for which the outcome in [1], in test [19], in test [2], in [3], in test [4] and in test [5] was inactive. Moreover, the call in test [6], in test [7], in [8], in [9], in test [11] and in [20] was inactive. For the same molecule, the molecule was classed as inactive in [12], in test [18], in test [15] and in test [16]. The Potency result in test [10], in [14] and in test [17] was “inactive” in each case.

Turning to `O=C1OCCO1`, the call in test [1], in test [19], in test [2], in [3], in test [4] and in [5] was inactive. Also, the outcome in test [6], in test [7], in [8], in [9], in test [11] and in test [12] was inactive. Moreover, the outcome in [18], in test [15] and in test [16] was inactive. Further, the Potency result in test [10], in test [13], in test [14] and in test [17] was “inactive” in each case.

As to `CC(=O)O[C@H]1C[C@@H]2CC[C@@]1(C)C2(C)C`, the molecule was called inactive in test [1], in [19], in test [2], in test [3], in [4] and in test [5]. The molecule was called inactive in [6], in test [7], in test [9], in [11], in test [20] and in test [12]. In addition, the call in [18], in test [15] and in test [16] was inactive. For the same molecule, the Potency result in test [10], in test [13], in [14] and in test [17] was “inactive” in each case.

Consider `CN1C[C@@H]2C[C@H]1CN2c1cc2c(cc1F)c(=O)c(C(=O)O)cn2C1CC1`, for which the molecule was classed as inactive in [1], in [19], in [2], in [3], in test [4] and in test [5]. Besides, the activity, negative = cytotoxicity in [6] was 0.279% [at 19 µM]. The results for the activity change, negative = inhibition in [7] and in test [14] were 4.47% [at 19 µM] and 0.0867% [at 23.6 µM], respectively. The results for the viability change, negative = cytotoxic in test [8] and in test [15] were 6.22% [at 15.8 µM] and -2.13% [at 19 µM], respectively. In addition, the activation in [9] is -4.01% [at 15.8 µM]; in test [10], 12.3% [at 15.8 µM]. Besides, the results for the activity change, negative = cytotoxicity in test [11] and in test [16] were 0.369% [at 15.8 µM] and -13.4% [at 19 µM], respectively. Further, the activity, negative = inhibition in test [12] is 0.455% [at 19 µM]; in test [17] it was -6.55% [at 19 µM].

Turning to `CNCCS(=O)(=O)O`, the molecule was classed as inactive in test [1], in test [2], in [3], in test [4], in test [5] and in test [6]. Moreover, the result in [7], in [8], in test [9], in [11], in test [12] and in test [18] was inactive. Moreover, the molecule was called inactive in test [15] and in test [16]. In addition, the Potency entry in test [10], in test [13], in [14] and in test [17] was “inactive” in each case.
